The values below come from PubChem BioAssay (EPA / NIEHS).

Molecules are shown by their SMILES. Several values for one entry are separate records, joined by “and”; a condition that tells them apart may be missing. Identical values can stand only once. Records with an inconclusive call do not appear. Activity calls are given as the source filed them. Rule for the calls, unless noted: active = hit-call score of the fitted dose curve at least 0.9, where 1 is the maximum; inconclusive = response in the unintended direction; inactive = score below 0.9.

Assay [1] can be described thus: IUF_NPC4_neurite_area_120hr: Leibniz Research Institute for Environmental Medicine (IUF) 120-hour Neuronal Morphology Assay for Neurite Area (NPC4) (AID 2284305). In outline:
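Neurite area (pixels, nuclei excluded) of TUBB3-positive neurons from hNPC spheres differentiating 5 days under continuous exposure at 37 C, 5% CO2. High-content imaging; loss of signal versus DMSO control across 7 concentrations.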

A short description of assay [2]: IUF_NPC2-5_cytotoxicity_72hr: Cytotoxicity Assessment at 72 hours in the Leibniz Research Institute for Environmental Medicine (IUF) Neural Progenitor Cell Migration and Differentiation Assay for Cytotoxicity (NPC2-5) (AID 2284306).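 Note: LDH release into supernatant measured by resorufin fluorescence marking membrane damage.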 In outline: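 Membrane-integrity cytotoxicity at 72 h, read as LDH-driven resorufin fluorescence in supernatant. hNPC spheres from fetal cortex differentiate on coated plates in N2 medium, 37C, 5% CO2; seven serial compound concentrations plus solvent control (DMSO ≤0.1%).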

Assay [3] can be described thus: IUF_NPC2-5_cytotoxicity_120hr: Cytotoxicity Assessment at 120 hours in the Leibniz Research Institute for Environmental Medicine (IUF) Neural Progenitor Cell Migration and Differentiation Assay (NPC2-5) (AID 2284307).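 For AC50: LDH released into supernatant as membrane damage marker via resorufin fluorescence.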 The procedure, abridged:
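Membrane-integrity loss is quantified by LDH in supernatant after five days of exposure of migrating, differentiating human fetal NPC spheres; seven serially diluted concentrations are tested with DMSO kept at or below 0.1%.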

Assay [4] is described as follows: IUF_NPC2-5_cell_number_120hr: Cell Number Assessment at 120 hours in the Leibniz Research Institute for Environmental Medicine (IUF) Neural Progenitor Cell Migration and Differentiation Assay (NPC2-5) (AID 2284308; active = hit-call score of the fitted dose curve at least 0.9, where 1 is the maximum; inactive = score below 0.9;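 note: count of Hoechst-stained nuclei in migration zone around plated human neural progenitor spheres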). The procedure, abridged:
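Seven-point serial dilutions plus solvent control were applied to plated 0.3 mm hNPC spheres at differentiation start, with medium half-replaced at day 3. Nuclei positive for Hoechst in the migration zone were enumerated at 120 h.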

Assay [5] is described as follows: IUF_NPC2-5_viability_120hr: Viability Assessment at 120 hours in the Leibniz Research Institute for Environmental Medicine (IUF) Neural Progenitor Cell Migration and Differentiation Assay (NPC2-5) (AID 2284312; active = hit-call score of the fitted dose curve at least 0.9, where 1 is the maximum; inactive = score below 0.9). The procedure, abridged: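 Alamar blue resorufin fluorescence read after 5 days of differentiation, with compound present from day 0 and replenished at day 3. Primary hNPC spheres on laminin-coated plates, 37C; seven concentrations plus solvent control, fitted against DMSO.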

The test system of assay [6] is IYD (gene 389434). In words: CCTE_GLTED_hIYD: CCTE's human Iodotyrosine Deiodinase (xIYD) Inhibition Assay, Great Lakes Toxicology and Ecology Division (GLTED) Lab (AID 2284317).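 Note: cell-free human IYD enzyme made in baculovirus insect cells; iodide freed from monoiodotyrosine measured by cerium arsenite color change at 420 nm.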 In outline: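 Iodide liberated from monoiodotyrosine by baculovirus-expressed human IYD over 3 h was determined colorimetrically (Sandell-Kolthoff, 420 nm) after Dowex separation; inhibition is loss of signal versus DMSO.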

A short description of assay [7]: CCTE_Mundy_HCI_iCellGluta_NOG_NeuriteLength: CCTE's Neurite Outgrowth Assay in iCellGluta cells for Neurite Length, Mundy Lab (AID 2284318). The procedure, abridged: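 Automated high-content imaging of betaIII-tubulin (Alexa Fluor-488) and Hoechst-stained cells gave neurite length, normalized to the DMSO baseline.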
Assay [8] in a line: CCTE_Deisenroth_5AR_NBTE_donor: CCTE's 5alpha-reductase NanoBRET Target Engagement Assay […], Deisenroth Lab (AID 2284319; active = hit-call score of the fitted dose curve at least 0.9, where 1 is the maximum; inactive = score below 0.9). The following applies: actives raise or lower the signal. In outline:
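SRD5A2-NanoLuc, HEK293T, 20 h expression. Chemical 10 nM - 29.9 uM, 8 conc, duplicate; 3 h preincubation + 2 h testosterone tracer. Nano-Glo substrate plus extracellular NanoLuc inhibitor; donor lum 460 nm. DMSO baseline, bidirectional fit.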
A general note: BRET reads energy transfer from a luciferase to a nearby fluorophore.

Assay [9] is described as follows: CCTE_Deisenroth_5AR_NBTE_acceptor: CCTE's 5alpha-reductase NanoBRET Target Engagement Assay - Autofluorescence Screen, Deisenroth Lab (AID 2284321; active = hit-call score of the fitted dose curve at least 0.9, where 1 is the maximum; inactive = score below 0.9;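 note: compound fluorescence in the acceptor channel under 460 nm excitation flags autofluorescence artifacts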). The following applies: actives raise or lower the signal. In outline: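 Using three independent plate-reader runs, nominal 100 uM chemicals were checked for intrinsic fluorescence (ex 460 nm). DMSO defined the baseline for bidirectional fitting.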

In assay [10] the test system is SRD5A2 (gene 6716). In words: CCTE_Deisenroth_5AR_NBTE_ratio: CCTE's 5alpha-reductase NanoBRET Target Engagement Assay - Ratio, Deisenroth Lab (AID 2284322; active = hit-call score of the fitted dose curve at least 0.9, where 1 is the maximum; inactive = score below 0.9). The following applies: actives raise or lower the signal. In outline:
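SRD5A2-NanoLuc HEK293T; cmpd 10 nM-29.9 uM, 3 h preinc + testosterone tracer 2 h; NanoBRET ratio 650/460; bidirectional fit vs DMSO.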

Assay [11] in a line: TAMU_PeakParms_SingleDonor1434_Asystole: Texas A&M University (TAMU) 1.5-hr Human Induced Pluripotent Stem Cell (iPSC)-derived Cardiomyocytes Calcium (Ca+2) Flux Assay for Cardiotoxicity: Asystole (quiescence of beating) (AID 2284328). The procedure, abridged: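 Average Ca2+-flux peak frequency (beats/s) was recorded in single-donor iPSC-derived cardiomyocytes after 90 min exposure (0.2–100 uM final, 0.5% DMSO). Asystole POD set as EC95 against DMSO, no preprocessing.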

Assay [12] can be described thus: VALA_TUBIPS_Antagonist_TubuleLength: VALA Sciences human iPS-derived Endothelial Tubule Formation (TUBIPS) Antagonist Assay (AID 2284313). The procedure, abridged: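 Tubule length was quantified by high-content imaging of CD31- and nuclear-stained cells, with 0.1% DMSO as neutral and 100 uM suramin as inhibition control. Compounds were applied for 3 days, in 10 ng/ml VEGF, to cultures pre-grown 3 days.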

Assay [13] is described as follows: VALA_MIGHUV2_Bcatenin: VALA Sciences human Umbilical Vein Endothelial Cell Migration (MIGHUV) Assay, Nuclear Translocation of beta-Catenin after Recovery (AID 2284315). The procedure, abridged:
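Nuclear beta-catenin imaged by immunofluorescence with Hoechst counterstain in fixed HUVEC, 24 h after scratch wounding and chemical addition. Six-point concentration-response in triplicate; activity scored as signal increase over 0.1% DMSO vehicle.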

A short description of assay [14]: VALA_MIGHUV2_WoundArea: VALA Sciences human Umbilical Vein Endothelial Cell Migration (MIGHUV) Assay, Area of Scratch Wound after Recovery (AID 2284316). In outline: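 Wound-area endpoint read by fluorescence imaging of Hoechst-stained nuclei after a 24 h recovery period following scratch of HUVEC monolayers (9000 cells/well). Chemicals dosed within 30 min post-scratch, triplicate 6-point series, 0.1% DMSO vehicle; Cytochalasin D positive control.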

Turning to `COP(=O)(NC(C)=O)SC` (stereo not drawn), the outcome in [1], in assay [2], in assay [3], in [4] and in assay [5] was inactive.

As for `CCOP(=S)(OCC)Oc1cc(C)nc(C(C)C)n1`, the compound was classed as inactive in assay [1], in assay [2], in assay [3], in assay [4] and in [5].

As to `CCCCSP(=O)(SCCCC)SCCCC`, the outcome in [1], in [2], in assay [3], in assay [4], in assay [5] and in assay [6] was inactive. Moreover, the outcome in [7] was inactive.

In the case of `CC[C@H](C)[C@H]1O[C@]2(C=C[C@@H]1C)C[C@@H]1C[C@@H](C/C=C(\C)[C@@H](O[C@H]3C[C@H](OC)[C@@H](O[C@H]4C[C@H](OC)[C@@H](NC)[C@H](C)O4)[C@H](C)O3)[C@@H](C)/C=C/C=C3\CO[C@@H]4[C@H](O)C(C)=C[C@@H](C(=O)O1)[C@]34O)O2`, the half-maximal activity concentration (AC50) was 1.04 µM (active) and 5.11 µM (active) in assay [1]; 1.88 µM (active) and 4.62 µM (active) in [2]; 1.05 µM (active) and 1.48 µM (active) in assay [3]; 836 nM (active) and 2 µM (active) in [4]; 1.14 µM (active) and 2.1 µM (active) in assay [5]; 0.811 µM (active) in assay [7]. Also, the half-maximal activity concentration (AC50) in assay [8] was 14.2 µM (active); in assay [9], 10 µM (active); in assay [10], 16.6 µM (active).

As for `CCOP(=S)(OCC)Oc1ccc([N+](=O)[O-])cc1`, the call in assay [7] and in assay [11] was inactive.

On to `C[Si](Cn1cncn1)(c1ccc(F)cc1)c1ccc(F)cc1`, for which the result in assay [8], in assay [9] and in assay [10] was inactive.

Turning to `CC(C)N(C(=O)SCC(Cl)=C(Cl)Cl)C(C)C`, the call in assay [2], in [3], in [4], in assay [5], in assay [8] and in assay [9] was inactive. Besides, the outcome in assay [10] was inactive. For the same compound, the AC50 in assay [7] is 20.2 µM (active).

For the compound `S=C1NCCN1`, the compound was classed as inactive in [1], in assay [2], in assay [3], in assay [4], in [5] and in assay [12]. Also, the call in [13], in [14] and in assay [7] was inactive.

For `CCCSP(=O)(OCC)SCCC`, the compound was classed as inactive in assay [1], in assay [2], in [3], in [4], in [5] and in assay [7].

Turning to `CCOP(=S)(Oc1cnc(C(C)(C)C)nc1)OC(C)C` (stereo not drawn), the compound was called inactive in [1], in [2], in assay [3], in assay [4] and in [5]. The AC50 in assay [7] is 21 µM (active).

On to `CSC1=N[C@@](C)(c2ccccc2)C(=O)N1Nc1ccccc1`, for which the result in [1], in [2], in assay [3], in assay [4], in assay [5] and in [7] was inactive. In addition, the compound was classed as inactive in [8], in assay [9] and in [10].

As to `N#CSCSC#N`, the compound was called inactive in [8] and in assay [9]. In addition, the concentration at half-maximal activity (AC50) in assay [10] is 19.5 µM (active).

Turning to `COP(=O)(OC)C(O)C(Cl)(Cl)Cl` (stereo not drawn), in [1], the AC50 is 5.08 µM (active). Also, the compound was classed as inactive in [2], in assay [3], in [4] and in [5].

Regarding `C=C(C)[C@H]1Cc2c(ccc3c2O[C@@H]2COc4cc(OC)c(OC)cc4[C@@H]2C3=O)O1`, the AC50 in [1] is 220 nM (active) and 15.5 nM (active); in assay [4], 1.41 nM (active); in assay [5], 267 nM (active) and 1.57 nM (active); in [7] it was 0.121 µM (active); in assay [10], 30.6 µM (active); in assay [11], 10 nM (active). Besides, the outcome in [2], in assay [3], in assay [8] and in assay [9] was inactive.

Consider `CN1COCN(Cc2cnc(Cl)s2)C1=N[N+](=O)[O-]`, for which the outcome in [1], in assay [2], in assay [3], in [4], in assay [5] and in [7] was inactive.

For orientation: AC50 means the concentration giving half of the maximal activity seen.
